Where a name gives a salt, the structure may show the parent alone.

We go through 24 compounds from the supplement of paper PMC10121225.
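Further: immunostained co-cultures imaged by high-content microscopy, Z-score per plate against mean and SD of 0.1% DMSO wells, compounds added on differentiation day 18, analysed day 21.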

The experiment has as its system hN + hpA co-culture (H1 iNGN2 human neurons + human primary astrocytes). Briefly: presynaptic density (SYNAPSIN1 puncta per MAP2 neurite area), Z-score vs DMSO controls; higher = more presynaptic puncta (synapse-promoting). The conditions noted are these: 3 µM; 72 h.
`N[C@@H]1C[C@H]1c1ccccc1` [Tranylcypromine (2-PCPA) HCl]: the “presynaptic density (Z-score)” value stood at 0.259. For `C[C@@]12N[C@@H](Cc3ccccc31)c1ccccc12` [(-)-MK 801 maleate] the value was -0.122; for `CN1CCc2cc3c(cc2C1C1OC(=O)c2c1ccc1c2OCO1)OCO3` (single isomer, unassigned; (+)) [(+)-Bicuculline], -0.322. Then `CC(=O)O[C@H]1C[C@@H]2CC[C@@H]3[C@H](CC[C@@]4(C)[C@H]3C[C@H]([N+]3(C)CCCCC3)[C@@H]4OC(C)=O)[C@@]2(C)C[C@@H]1[N+]1(C)CCCCC1` [Pancuronium dibromide], with -0.361. For `C[C@@H]1O[C@@H](O[C@H]2C[C@@H](O)[C@]3(CO)[C@H]4[C@H](O)C[C@]5(C)[C@@H](C6=CC(=O)OC6)CC[C@]5(O)[C@@H]4CC[C@]3(O)C2)[C@H](O)[C@H](O)[C@H]1O` [Ouabain] the value was -1.54; for `O=C(O)CNC(=O)c1c(O)c2ccccc2n(Cc2ccccc2)c1=O`, 0.0398. As to `O=[N+]([O-])C=Cc1ccc2c(c1)OCO2` [MNS (3,4-Methylenedioxy-Œ≤-nitrostyrene], the “presynaptic density (Z-score)” value was -0.543.

`CN1CCCCC1Cn1cc(C(=O)c2cc([N+](=O)[O-])ccc2I)c2ccccc21` (centres undefined): the “presynaptic density (Z-score)” value is -0.667. For `Cc1cc(SCc2sc(-c3ccc(C(F)(F)F)c(F)c3)nc2C)ccc1OCC(=O)O` the value was 0.227; for `CC[C@@H]1/C=C/C=C/C[C@H](C)[C@H](O)[C@](C)(O)C(=O)[C@H](C)[C@@H](O)[C@H](C)C(=O)[C@H](C)[C@@H](O)[C@H](C)/C=C/C(=O)O[C@H]2[C@@H](C)[C@@H](CC1)O[C@@]1(CC[C@@H](C)[C@@H](C[C@H](C)O)O1)[C@@H]2C` [Oligomycin A], -1.28. Then `Cc1cc2c(C(C)C)c(O)c(O)c(C=O)c2c(O)c1-c1c(C)cc2c(C(C)C)c(O)c(O)c(C=O)c2c1O`, with -4.31; and `CCCN1CCO[C@@H]2c3cc(O)ccc3OC[C@H]21`, with 0.0588; and `C[C@](O)(COc1ccc(C#N)cc1)C(=O)Nc1ccc(C#N)c(C(F)(F)F)c1`, with -0.892. For `Cn1cc(C2=C(c3cn(C4CCN(Cc5ccccn5)CC4)c4ccccc34)C(=O)NC2=O)c2ccccc21` [Enzastaurin] the value was 0.0046.

Consider `C=C1C[C@@H]2[C@H](CC[C@]3(C)C(=O)CC[C@@H]23)[C@@]2(C)C=CC(=O)C=C12` [Exemestane], for which the “presynaptic density (Z-score)” value was found to be 0.646. For `O=c1[nH]c2ccc(Cl)cc2c(N[C@@H]2CN3CCC2CC3)c1-c1nc2ccccc2[nH]1` the value was -2.58. Take `O=C(O[C@H]1C[C@H]2CC[C@@H](C1)[N+]21CCCC1)C(O)(c1ccccc1)c1ccccc1` [Trospium chloride]: the “presynaptic density (Z-score)” value is -0.748. Turning to `CCOC(=O)c1cncn1[C@H](C)c1ccccc1` [Etomidate], the “presynaptic density (Z-score)” value turned out to be 0.377. For `CCC(COC(=O)c1cc(OC)c(OC)c(OC)c1)(c1ccccc1)N(C)C` (centres undefined) the value was 0.31; for `CCc1c(C(=O)C(N)=O)c2c(OCC(=O)O)cccc2n1Cc1ccccc1`, 0.584; for `Cc1sc2c(c1C)C(c1ccc(Cl)cc1)=N[C@@H](CC(=O)OC(C)(C)C)c1nnc(C)n1-2`, 2.8.

On to `CCN(CC)C(=O)c1ccc(C2=CC3(CCNCC3)Oc3cccc(O)c32)cc1`, for which the “presynaptic density (Z-score)” value was -0.78.

Regarding `COc1ccc(C(=O)N2CCCC2=O)cc1` [Aniracetam], the “presynaptic density (Z-score)” value was 0.286. Then `O=C1CC[C@@]2(O)[C@H]3Cc4ccc(O)c5c4[C@@]2(CCN3CC2CC2)[C@H]1O5` [Naltrexone HCl], with 1.84.
